In the supplement of paper PMC6555819:

Key:
Test in all cases: PBM binding z-score (relative to random genomic background probes); higher = stronger binding; sequences stand for … in GC…GCGATTGACAGCGTAGAATGAAGG
[1] = system: RARb homodimer (NR concentration 270 nM)
Outline: (§1)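 Regression normalization was applied to scanned fluorescence from custom Agilent 4×180K protein-binding microarrays. Before scanning, arrays were incubated 1 h with ligand-free nuclear receptor dimers, and binding was detected with antibodies against each partner (one per run). Binding z-scores use the random background probes as reference.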

[2] = system: RARg:RXRa (NR concentration 270 nM, RXRa partner concentration 90 nM)
Outline: as §1

[3] = system: RARg homodimer (NR concentration 270 nM)
Outline: as §1

[4] = system: RXRa DBDmut IVT, anti-RXR (DBD mutation: RXRa K156A/R161A, NR concentration 90 nM)
Outline: as §1

[5] = system: RXRa homodimer (NR concentration 180 nM)
Outline: as §1

[6] = system: THRa:RXRa (NR concentration 90 nM, RXRa partner concentration 90 nM)
Outline: as §1

[7] = system: THRa homodimer (NR concentration 90 nM)
Outline: as §1

[8] = system: VDR homodimer (NR concentration 270 nM)
Outline: as §1

| Sequence | PBM binding z-score [1] | PBM binding z-score [2] | PBM binding z-score [3] | PBM binding z-score [4] | PBM binding z-score [5] | PBM binding z-score [6] | PBM binding z-score [7] | PBM binding z-score [8] |
| --- | --- | --- | --- | --- | --- | --- | --- | --- |
| CCGAGTAGGTTATGGGGCATTTAGGCAACGGTGA | 0.777 | 0.488 | 0.435 | 0.127 | 0.632 | 0.429 | 0.289 | -0.135 |
| GCTATTAGTTGAAAGGGCAACAGAATGATTCTCG | 1.87 | 1.36 | 1.47 | 0.874 | 1.24 | 0.672 | -0.526 | 0.397 |
| CAAACTAGGTCACCGGCAGGTCAAAGTCCGCATG | 5.08 | 7.9 | 7.05 | 2.05 | 6.42 | 4.37 | 3.02 | 2.72 |
| CCTACTGGGCCACGAAAGATCATTGATTCAGTGA | -0.335 | -0.154 | 0.283 | -0.361 | 0.0459 | -0.0965 | -0.393 | -0.52 |
| TCATATAGGTAAAGGTAAAAGTCGAACGATATGA | 0.156 | 0.701 | 0.679 | 0.705 | 1.11 | 0.531 | -0.456 | -0.0631 |
| TCTTGTAGATCAATAGAGGTTAATAAAGTGCGCT | 1.15 | 0.715 | 0.545 | 0.551 | 1.33 | 2.36 | -0.525 | 0.459 |
| CCTCGGAGGACAAGAGGAGGTCAGAGCTGCCAGA | 2.96 | 2.87 | 2.83 | 0.0626 | 1.58 | 2.55 | 0.679 | 0.697 |
